The source made the active and inactive calls.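 Rule for the calls: active = compounds whose fitted half-maximal concentration for lowering the signal is under 100 µM; inactive = the rest.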
Assay: fluorescence change in empty-vector K562 cells, dose response, counter-screen for ABCB6 inhibitor project, cell-based, flow cytometry, cherry pick set 1 (AID 623957)

## C[N+](C)(C)CC1CCCC(C[N+](C)(C)C)C1=O (stereo unspecified)
  outcome: inactive

From PubChem BioAssay AID623957 (NMMLSC, 2012)
